# Test results published in publication PMC4336329 (PLoS ONE, 2015).
# About 14,000 (4.5%) of roughly 310,000 compounds showed an effect of 50% or more. The effect is printed as a negative number. The full list was thinned out, with strong results kept by preference.
# Target: human ether-à-go-go-related gene (hERG) potassium channel (human, UniProt Q12809)
# Assay: primary screen, population patch clamp on CHO cells stably expressing hERG; higher = less effect of the substance
# 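Also: peak tail current of the secondary pulse compared with the same well before compound.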
# Sequence of human ether-à-go-go-related gene (hERG) potassium channel (Q12809 whole entry, looked up): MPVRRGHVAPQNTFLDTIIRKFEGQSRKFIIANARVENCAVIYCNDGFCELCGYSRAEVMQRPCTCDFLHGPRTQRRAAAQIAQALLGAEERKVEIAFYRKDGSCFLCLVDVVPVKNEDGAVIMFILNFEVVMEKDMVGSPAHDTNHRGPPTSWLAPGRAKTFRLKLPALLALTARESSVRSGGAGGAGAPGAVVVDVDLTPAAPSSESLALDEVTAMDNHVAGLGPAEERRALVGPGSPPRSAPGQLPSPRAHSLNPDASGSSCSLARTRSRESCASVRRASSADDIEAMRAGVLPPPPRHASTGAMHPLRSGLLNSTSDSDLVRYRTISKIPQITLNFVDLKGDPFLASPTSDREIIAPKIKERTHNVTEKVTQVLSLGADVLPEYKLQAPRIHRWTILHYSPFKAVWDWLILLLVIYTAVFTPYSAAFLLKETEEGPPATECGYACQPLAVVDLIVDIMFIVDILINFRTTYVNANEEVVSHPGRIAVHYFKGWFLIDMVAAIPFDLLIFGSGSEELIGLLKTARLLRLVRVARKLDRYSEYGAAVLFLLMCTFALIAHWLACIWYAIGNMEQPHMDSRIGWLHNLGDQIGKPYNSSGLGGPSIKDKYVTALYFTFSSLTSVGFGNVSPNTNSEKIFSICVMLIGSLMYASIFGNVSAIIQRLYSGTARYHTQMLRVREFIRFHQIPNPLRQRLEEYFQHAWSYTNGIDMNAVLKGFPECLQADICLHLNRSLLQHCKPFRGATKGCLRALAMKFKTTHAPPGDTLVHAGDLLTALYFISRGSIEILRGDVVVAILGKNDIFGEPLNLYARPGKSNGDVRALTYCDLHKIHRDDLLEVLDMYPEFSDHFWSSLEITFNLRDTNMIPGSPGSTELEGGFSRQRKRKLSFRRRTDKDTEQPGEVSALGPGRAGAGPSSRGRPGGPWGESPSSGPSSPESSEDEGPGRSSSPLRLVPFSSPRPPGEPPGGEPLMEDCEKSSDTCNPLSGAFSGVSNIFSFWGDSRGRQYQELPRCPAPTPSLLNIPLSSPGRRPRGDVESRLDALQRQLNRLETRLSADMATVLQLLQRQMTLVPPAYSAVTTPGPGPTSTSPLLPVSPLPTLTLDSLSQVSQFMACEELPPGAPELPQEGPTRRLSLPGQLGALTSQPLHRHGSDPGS
row,Compound,"hERG current change (%, negative = inhibition) at 10uM"
1,CC(C)n1cnc2c(Nc3ccc(F)c(Cl)c3)nc(NCCO)nc21,-39%
2,NC(=O)CC(NC(=O)c1cccc(Br)c1)c1ccc(NC2CCCCCCC2)c([N+](=O)[O-])c1 (stereo not shown),6.95%
3,CC(NC(=O)c1ccc(F)cc1Cl)C1CC2CCC1C2 (stereo not shown),4.99%
4,CCc1nc2ccccc2n1CCC(=O)O.Cl,-5.88%
5,CCS(=O)(=O)c1nc(S(=O)(=O)c2ccc(C)cc2)c(N2CCC3(CC2)OCCO3)s1,-35.4%
6,O=C1CC(N2CCN(C/C=C/c3ccccc3)CC2)C(=O)N1CCc1ccccc1 (stereo not shown),-58.1%
7,O=C(C[n+]1cc(-c2ccc(Cl)c(Cl)c2)n2c1CCC2)c1cccs1.[Br-],-3.09%
8,COc1ccccc1NC(=O)Nc1cnccn1,-1.51%
9,Cc1cc(-n2c(SCC(=O)NCCC3=CCCCC3)nc3n[nH]c(C)c3c2=N)ccc1Cl,4.5%
10,O=c1[nH]c(-c2ccc(Cl)cc2)cs1,9.25%
11,O=C(NCCCO)C(=O)NCC(c1ccc2c(c1)OCO2)N1CCN(c2ccc(F)cc2)CC1 (stereo not shown),-41.4%
12,COc1ccc(C(=O)C2CCCN(Cc3cn(C)nc3-c3ccccc3)C2)cc1F (stereo not shown),-72.4%
13,O=C(NCCCN1CCCCCC1)C1CC(=O)N(C2CCCC2)C1 (stereo not shown),5.99%
14,CCn1c(SCC(=O)Nc2ccc3c(c2)OCCO3)nnc1-c1ccco1,-25.9%
15,O=c1[nH]c(N2CCN(Cc3ccccc3)CC2)nc2c1CCC2,18.9%
16,CCOC(=O)C1(CCOC)CCN(Cc2ccccc2-c2ccco2)CC1,-22.4%
17,CC(C)c1ccc(Nc2nnc(SCC(=O)Nc3ncc(S(=O)(=O)c4ccc([N+](=O)[O-])cc4)s3)s2)cc1,13.8%
18,CCc1nc(Nc2ccccc2)c2nnn(Cc3ccccc3)c2n1,8.23%
19,CCSc1nnc(NC(=O)Cc2ccccc2OC)s1,13%
20,CCNC(=O)N1CCCC(C(=O)c2ccc3cc(OC)ccc3c2)C1 (stereo not shown),-22.5%
21,CC1CCN(CC(=O)Nc2cccc(C(=O)Nc3cccc(C(F)(F)F)c3)c2)CC1,-37.3%
22,C/C(=N\NC(=O)c1c(Br)c(C)nn1C)c1cccc(NC(=O)C2CCC2)c1,-19.4%
23,Cc1ccc(NC(=O)CCN2CCOCC2)cc1C,14.1%

row,Compound,"hERG current change (%, negative = inhibition) at 10uM"
1,CS(=O)(=O)c1ccc(Cl)c(NC(=O)CSc2nc3ccccc3c(=O)n2CCCN2CCOCC2)c1,-47.7%
2,CC(C)CCn1nnnc1C(c1ccc(F)cc1)N1CCN(C(=O)c2ccco2)CC1 (stereo not shown),-38.1%
3,CCN1CCCC1CN(Cc1cc2ccc(C)cc2[nH]c1=O)C(=S)Nc1ccc(F)cc1 (stereo not shown),-78.5%
4,Cc1ccc(OCCC(=O)O)cc1,13.4%
5,COc1ccccc1Nc1nc(N)nc(CSC(=S)N2CCC(C)CC2)n1,-13.7%
6,CC(=O)c1ccc2c(c1)C1C(Cl)C(Sc3ccccc3[N+](=O)[O-])CC1C(C(=O)O)N2 (stereo not shown),-20.8%
7,Cc1cc(Cl)ccc1OC(C)C(=O)Nc1ccc([N+](=O)[O-])cn1 (stereo not shown),-75.9%
8,COC(=O)Cn1ccc2cc(S(=O)(=O)N3CCCCC3)ccc21,-8.73%
9,CC(=O)NC1=C(Nc2ccc(N(C)C)cc2)C(=O)c2ccccc2C1=O,-9.79%
10,CC(C)CNc1nc(NC(C)(C)C)nc(Oc2ccc(=O)[nH]n2)n1,9.66%
11,O=C(O)CSc1ncccc1C(=O)O,-53.7%
12,Cc1c(C(=O)NCC2CCCO2)sc2nc(-c3ccc(F)cc3)cn12 (stereo not shown),-29.7%
13,CCOc1ccc(C(=O)C(C)OC(=O)Cn2c(C)csc2=O)cc1 (stereo not shown),-60.1%
14,COC(=O)Cn1c(=NC(=O)c2nc3ccccc3s2)sc2cc(S(C)(=O)=O)ccc21,-65.2%
15,CC(C)(C)NS(=O)(=O)c1ccc(CCC(=O)NCc2ccco2)cc1,2.7%
16,O=C(NCCNC(=O)c1ccccc1)c1ccccc1,2.89%
17,FC(F)(F)c1cccc(Cc2noc(CN3CCSCC3)n2)c1,0.814%
18,CC1(C)CC(N2CCC(=O)NC2=S)CC(C)(C)N1,3.04%
19,COc1ccc2cc(CN(Cc3cccnc3)Cc3nnnn3Cc3ccccc3)c(=O)[nH]c2c1,-74.4%
20,Cn1c(=O)c(C(=O)CN2CCCCCC2)c(N)n(Cc2ccccc2)c1=O,-13.5%
21,Cc1cccc2cc(CN(CCCO)C(=O)Nc3ccccc3Cl)c(=O)[nH]c12,5.32%
22,O=C(COc1ccc2c3c(c(=O)oc2c1)CCC3)NCC(O)c1ccccc1 (stereo not shown),11.5%
23,CCN(Cc1ccc(O)cc1)CC1CCCN(CCc2cccc(F)c2)C1 (stereo not shown),-71.1%

row,Compound,"hERG current change (%, negative = inhibition) at 10uM"
1,O=C(NCC(=O)N(Cc1ccco1)C(C(=O)NC1CCCC1)c1ccncc1)c1cccs1 (stereo not shown),-0.29%
2,CC(c1ccccc1)n1cncc1C(=O)O (stereo not shown),18%
3,CCOCCCNC(=O)c1ccc2c(c1)ncn2-c1ccccc1OC,-4.39%
4,CCC(C)n1c(=N)c(C#N)cc2c(=O)n3cc(C)ccc3nc21 (stereo not shown),-70.9%
5,CCCCN(CC)C(=O)c1n[nH]c(=O)c2ccccc12,2.92%
6,O=C(NCC1CCN(C(=O)c2cccc([N+](=O)[O-])c2)CC1)c1cccc([N+](=O)[O-])c1,-53.5%
7,COC(=O)c1cc(C(=O)N2CCN(c3cccc(Cl)c3)CC2)cc([N+](=O)[O-])c1,-59%
8,CC(=O)Nc1ccc(NC(=O)C2CC(=O)N(c3cccc(C)c3C)C2)cc1 (stereo not shown),9.48%
9,O=c1[nH]c(CN2CCN(c3ccc(F)cc3)CC2)nc2ccccc12,-15.1%
10,Cc1ccc(Oc2ccccc2NC(=O)CN2C(=O)NC3(CCCC3)C2=O)cc1,11%
11,COc1ccc(CCNC(=O)CN2CCN(Cc3ccccc3F)C2=O)cc1OC,8.26%
12,O=C(c1cccc(Br)c1)N1CCN(C(=O)N2CCOCC2)CC1,10.4%
13,CC(=O)Nc1ccc(NC(=O)C2CCN(C(=O)C3CC(=O)N(c4ccc(C)cc4)C3)CC2)cc1 (stereo not shown),12.4%
14,COc1ccc(-n2ncc3c2CC(C)(C)CC3NC(=O)CCc2c(C)noc2C)cc1 (stereo not shown),-21.7%
15,Nn1c(SCC(=O)N2CCCc3ccccc32)nnc1-c1ccccc1,2.21%
16,N/C(Cc1ccc([N+](=O)[O-])cc1)=N\OC(=O)COc1ccccc1Cl,-21.2%
17,CC(CCN1CCN(c2ccccc2)CC1)c1ccccc1.Cl (stereo not shown),-54.6%
18,O=C(Nc1ccccc1N1CCCC1)c1ccc([N+](=O)[O-])o1,5.51%
19,Cc1ccc2nc(SCC(=O)NC3CCCC3)nc(=O)n2c1,-25.1%
20,CCCCNc1nc(Nc2ccc(C)c(Cl)c2)c2cnn(C)c2n1,15.3%
21,CCOc1ncccc1C(=O)OCC(=O)Nc1ccc(C)c(S(=O)(=O)N2CCOCC2)c1,-27%
22,COc1ccc(Cc2nnc(Nc3ccccc3)s2)cc1Br,13.9%
23,O=C(NC1CCSc2ccccc21)c1ccc([N+](=O)[O-])cc1 (stereo not shown),-40.3%

row,Compound,"hERG current change (%, negative = inhibition) at 10uM"
1,Cc1ccnc(NC(=O)CCCc2ccccc2)c1,13%
2,CCN(CC)C(=O)c1ccc2c(=O)n(CCOC)c(=S)[nH]c2c1,-7.02%
3,CCOc1ccccc1N(CC(=O)NC1CCCCC1)C(=O)CNC(=O)c1ccco1,8.1%
4,Cc1nc2c(-c3ccc(F)cc3)c(C)nn2c(C)c1CCC(=O)NCCN1CCOCC1,-24.3%
5,CC1(NC(=O)Nc2ccccc2)CCS(=O)(=O)C1 (stereo not shown),-53%
6,Cc1cc(NCCN2CCOCC2)n2nc(C)c(-c3ccc(Cl)cc3)c2n1,-50.2%
7,Cc1cc(C)c(NC(=S)N(CCc2ccncc2)C(C)C)c(C)c1,-8.82%
8,COc1ccc(OC)c(/C=C/C(=O)N(C)CC(=O)Nc2ccc(C)cc2)c1,-18.3%
9,COc1cc(OC)cc(C(=O)NNC(=O)CCOc2ccccc2OC)c1,7.89%
10,Cc1c(CCOC(=O)c2ccccc2)sc[n+]1Cc1ccccc1.[Cl-],-32.7%
11,CCC/C(=N\NC(=O)Cc1csc(N2CCOCC2)n1)c1ccccc1,-13.5%
12,CCc1nc(Nc2ccncc2)c2oc3ccccc3c2n1.Cl,-58.5%
13,Cn1ccnc1/C(=N\NC(=O)c1ccccc1)c1cccc([N+](=O)[O-])c1,-68.6%
14,Nc1c(C(=O)Nc2ccc3c(c2)OCCO3)nnn1Cc1cccc(F)c1,-4.88%
15,CCCCN(C)CCN1C(=O)C2C(C(=O)Nc3ccc(Cl)cc3)C3C=CC2(O3)C1C(=O)NC1CCCCC1 (stereo not shown),-70.2%
16,Cc1ccc(-n2ncc3c2CC(C)(C)CC3NC(=O)CCN2CCCCC2=O)cc1 (stereo not shown),3.16%
17,Cc1cc(C)nc(N2CCC(C(=O)Nc3ccc4c(c3)CCC4)CC2)n1,17.3%
18,COC(=O)CCCC(=O)NC1CC(C)(C)Cc2c1cnn2-c1ccc(C)cc1 (stereo not shown),-24.7%
19,COc1cc2cc(CCOC(=O)c3ccc(C#N)cc3)oc(=O)c2cc1OC,-37.9%
20,Cc1ccccc1N1CCN(C2CCCN(C(=O)CCC(F)(F)F)C2)CC1 (stereo not shown),-47.3%
21,Cc1ccc(CN2CCN(Cc3cc4ccccc4o3)CC2CCO)cc1 (stereo not shown),-43.1%
22,Cn1c(=O)c(=O)n(C)c2cc(S(=O)(=O)N3CCN(Cc4ccccc4)CC3)ccc21,-63.4%
